Assay outcomes from PubChem BioAssay.
Compounds with a hit are over-represented: about 21% of the library has one in this group of screens.
DRD3 agonist = agonists of human D3 dopamine receptor | P35462 | D3R DiscoveRx beta-arrestin cells, luminescence, 90 min | 410,000 compounds, 0.58% hits | max activation, % | AID 652048; in the data active = max activation above about 30%; also: 0% is about no effect
Target sequence (P35462 whole entry, looked up): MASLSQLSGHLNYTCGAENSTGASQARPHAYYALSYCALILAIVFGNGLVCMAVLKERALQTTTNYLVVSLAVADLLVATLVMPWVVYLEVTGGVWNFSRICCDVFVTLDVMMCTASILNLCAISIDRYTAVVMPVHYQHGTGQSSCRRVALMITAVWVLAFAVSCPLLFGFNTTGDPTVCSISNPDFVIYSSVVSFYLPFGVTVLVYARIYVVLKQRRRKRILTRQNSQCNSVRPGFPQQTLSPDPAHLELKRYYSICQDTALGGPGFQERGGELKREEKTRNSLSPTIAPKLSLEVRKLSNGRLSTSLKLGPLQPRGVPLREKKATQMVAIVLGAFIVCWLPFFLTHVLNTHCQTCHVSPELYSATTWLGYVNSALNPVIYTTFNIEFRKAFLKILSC
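Agonist-mode cell screen: cells plated at 1500/well and incubated overnight at 37 °C, then exposed to library compounds for 90 min at 37 °C. Detection reagent was added for 30–60 min at room temperature, and luminescence was read.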
ClpP mod = qHTS Assay for Activators of ClpP. purified B. subtilis ClpP, FRET peptide cleavage, 20 min. Potency, µM (doses to about 57.5 µM), for inactives: at the highest dose activity change, negative = active. 340,000 compounds, 1.9% hits; active = well fitted falling curve with a large enough effect; inconclusive = small, poorly fitted or top-dose-only effect; inactive = no such curve, though single readings can be large or run the other way; also: potency is read from the fitted curve at half-maximal effect; the source files actives as falling curves though it sought activators and does not explain the sign; nearly all actives have a fitted effect of over 65% in size
Target sequence (P80244 whole entry, looked up): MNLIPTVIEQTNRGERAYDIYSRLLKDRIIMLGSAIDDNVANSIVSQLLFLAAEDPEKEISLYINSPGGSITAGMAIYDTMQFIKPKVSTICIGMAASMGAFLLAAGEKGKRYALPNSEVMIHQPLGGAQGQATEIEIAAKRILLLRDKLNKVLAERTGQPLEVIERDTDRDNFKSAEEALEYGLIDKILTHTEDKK
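ClpP 10 microg/mL final, pH 8 Tris/KCl buffer with BSA, glycerol, Tween-20; compound pinned in; FRET-FV substrate; RT 20 min; Ex320/Em430; ΔFRET vs ADEP 5.8 microM, DMSO, no enzyme.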
IL-1B inflam inh = blocks inflammasome-driven IL-1 beta release; THP-1 LPS/ATP IL-1B secretion, AlphaLISA, 16 h; active compounds read low; activity change, % at 57.5 µM; 360,000 compounds, 4.7% hits; AID 743279; in the data active = activity change below about -50%; inconclusive = mostly about -30% to -49%; also: % is scaled to controls: 0 for no effect and ±100 for the full control effect
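THP-1 cells pretreated 1 hr with compounds (up to 57.5 uM final), then stimulated with LPS (250 ng/mL final) plus ATP (1.25 mM final); secreted IL-1B measured by AlphaLISA after 16 hr, decreased signal indicating inhibition.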
DRD3 antagonist = D3 dopamine receptor (human) antagonism. P35462. D3R cells, DiscoveRx beta-arrestin luminescence, antagonist mode; active compounds read low. max response, negative = inhibition, %. 360,000 compounds, 2.5% hits. AID 652054; in the data active = max response below about -50%; inconclusive = no clear call, values can overlap the other calls; also: % is scaled to controls: 0 for no effect and ±100 for the full control effect
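Cells plated overnight at 1500 cells/well, then exposed to library compounds with dopamine controls for 90 minutes at 37 degrees C. DiscoveRx reagent added for 30–60 minutes at room temperature; luminescence read, quantitative HTS format.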
TDP1 cell noCPT = qHTS for Inhibitors of human tyrosyl-DNA phosphodiesterase 1 (TDP1): qHTS in cells in absence of CPT | DT40 Tdp1-/- hTDP1 cells, no CPT, ATP luminescence, 48 h | Potency, µM (doses to about 46.2 µM), without a hit: at the top dose activity change, negative = growth inhibition, hits mostly inhibitors | 420,000 compounds, 15% hits | AID 686978, 2013; also: potency is read from the fitted curve at half-maximal effect; % is scaled to controls: 0 for no effect and ±100 for the full control effect; nearly all actives have a fitted effect of over 55% in size
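Seeded 400 DT40-hTDP1 cells/well (vehicle DMSO, no 20 nM CPT); pinned compounds; ≥48 hr at 37 °C; CellTiter-Glo luminescence as viability measure.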
TDP1 cell CPT = growth inhibition of DT40 Tdp1-/-;hTDP1 cells with camptothecin (screen for TDP1 inhibitors); chicken DT40 Tdp1-/-;hTDP1 cells + 20 nM CPT, ATP luminescence, 48 h; 420,000 compounds, 12% hits; AID 686979; Potency, µM (top dose mostly 46.2 µM), inactives show at the highest dose activity change, negative = growth inhibition, hits mostly inhibitors; also: potency is read from the fitted curve at half-maximal effect; % is scaled to controls: 0 for no effect and ±100 for the full control effect; nearly all actives have a fitted effect of over 55% in size
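Cell growth measured by CellTiter-Glo luminescence after a minimum 48 h, 37 C compound exposure with 20 nM CPT in Tdp1-knockout DT40 cells stably expressing hTDP1, seeded 400/well; qHTS titration format.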
Numbers without * were called inactive; i = inactive; ? = inconclusive; / = no result shown. Unless noted, calls follow the shape of the dose curve; as a rule, active = well fitted inhibition curve with a large enough effect; inconclusive = small, poorly fitted or top-dose-only effect; inactive = flat fitted curve, though single readings scatter.

SMILES	DRD3 agonist	ClpP mod	IL-1B inflam inh	DRD3 antagonist	TDP1 cell noCPT	TDP1 cell CPT
Cc1cccc(NC(=O)C2CCN(S(=O)(=O)c3ccc4c(c3)CCCN4C(=O)C3CCC3)CC2)c1	0	-4%	/	/	?	?
CCSc1nc2c(c(=O)[nH]c(=O)n2C)n1CC(O)COc1ccccc1C (stereo not drawn)	0	-1%	42	30	?	15µM*
CCOC(=O)NNc1ccc(N(CC)CC(C)O)nn1 (stereo not drawn)	-5	/	/	/	-22%	-29%
O=C(CS(=O)(=O)c1cccc2nsnc12)Nc1cc(F)ccc1F	-13	-1%	/	/	-14%	-6%
CN(C(=O)c1cccc(NC(=O)Cc2ccc(NC(=O)C3CCCN(C(=O)CCc4ccccc4)C3)cc2)c1)C1CC1 (stereo not drawn)	-17	-2%	11	-1	16µM*	?
O=C(Nc1nnc(-c2ccco2)o1)c1ccc(S(=O)(=O)N2CCCC2)cc1	8	1%	50	6	?	?
CCc1nn(CC(=O)NCc2cccc(OC)c2OC)c(=O)c2cc3occc3n12	-12	-3%	/	/	-20%	-15%
COc1ccc(NC(=O)c2c(C)oc3ccc(O)c(CN4CCCCCC4)c23)cc1	-12	-1%	/	/	23µM*	21µM*
CN(CC(=O)NCc1ccc(F)cc1)S(=O)(=O)c1ccc(Br)s1	-8	/	-3	-5	-2%	-12%
CC1(C(=O)NS(=O)(=O)c2ccc(F)cc2F)CCN1C(=O)CC1CCCC1 (stereo not drawn)	3	-2%	-18	1	0%	0%
COc1ccc(N2CCN(C(=O)c3cc4c(=O)n(Cc5cccs5)ccc4nc3C)CC2)cc1	-10	-13%	/	/	26µM*	?
Cc1cc(NC(=O)COc2ccccc2C)ccc1NC(=O)c1ccco1	-10	/	-27	-11	16µM*	23µM*
CCOC(=O)C1CCN(C(=O)CN2C(=O)c3cccnc3Oc3ccccc32)CC1	1	-4%	-27	-15	2%	-8%
CCN(CC)CCCNC(=O)Cc1csc2nc(-c3ccc(Cl)cc3)cn12	-4	-2%	/	/	?	?
CN(Cc1ccccc1Cl)C(=O)c1cc2ccccc2o1	-7	/	-22	-26	?	?
CCOC(=O)C1=C(CSc2nccn2C)NC(=O)NC1c1cc(C)ccc1C (stereo not drawn)	-9	-1%	2	-3	-13%	-8%
Cc1cc(N2CCN(c3ccccc3)CC2)n2cc(-c3ccccc3)nc2n1	3	?	-68*	-7	10µM*	?
Cn1c(SCC(=O)Nc2cccc(F)c2)nc2c(c1=O)SCC2	11	?	8	24	18µM*	15µM*
CCc1ccc(NC(=S)N(Cc2cccc(Br)c2)CC2CCC(C(=O)O)CC2)cc1 (stereo not drawn)	-4	-1%	5	-15	?	?
Cc1ccc(C)c(NC(=O)CSc2nncn3c2cc2sccc23)c1	-11	1%	/	/	?	?
O=C(CN1C=NS(=O)(=O)c2ccccc21)Nc1ccc(Br)cc1	-21	4%	/	/	?	2%
OCC1(Cc2cccc(Cl)c2)CCCN(Cc2ccc(F)c(F)c2)C1 (stereo not drawn)	-7	1%	-55*	-13	?	23µM*
Cc1ccc2c(c1)N(C(=O)CCC(=O)NCCN1CCOCC1)CC(C)O2 (stereo not drawn)	3	0%	7	0	8%	-18%
COc1ccc(C(=O)NCCNC(=O)c2ccccn2)cc1	7	/	5	14	-8%	-1%
CC12CCC(C(=O)Nc3ccc(SC(F)F)cc3)(CC1=O)C2(C)C (stereo not drawn)	-14	-3%	-81*	-25	-27%	?
SMILES	DRD3 agonist	ClpP mod	IL-1B inflam inh	DRD3 antagonist	TDP1 cell noCPT	TDP1 cell CPT
Cc1nc(NC(=O)c2cnccn2)ccc1Br	2	-2%	26	-5	11%	-6%
CC(=O)c1c(N2CCN(c3ccccc3)CC2)nc(=S)n(-c2ccccc2)c1C	-11	-1%	-65*	-53*	21µM*	23µM*
O=C(O)c1c2cc(Br)ccc2nc2[nH]c(=O)[nH]c(=O)c12	3	/	-5	-15	-1%	-12%
CCN(C(=O)CSc1nc2nc(C)cc(C)n2n1)C1CCS(=O)(=O)C1 (stereo not drawn)	1	16µM*	10	-22	5%	2%
CCN(c1cccc(C(F)(F)F)c1)S(=O)(=O)c1ccc2c(c1)CCN2C(C)=O	0	1%	?	-62*	?	?
Cc1ccc2nc(-c3ccc(NC(=O)C(F)(F)F)cc3)sc2c1	1	4%	/	/	?	-18%
O=C(Sc1ccc(Cl)cc1)c1cccc(Cn2cc(C(F)(F)F)ccc2=O)c1	-12	-1%	20	?	16µM*	18µM*
COc1cc(OC)c(OC)cc1/C=C/c1cc[n+](C)c2ccccc12	/	-5%	/	/	2µM*	4µM*
COc1ccc(Br)cc1CN(C)C(=O)c1cc(Cl)c2c(c1)OCCO2	-8	/	-26	-7	21µM*	?
Cc1ccc(C(CC(=O)N2CCOCC2)c2ccco2)cc1 (stereo not drawn)	-13	1%	?	?	?	16µM*
OCCCNc1ncnc2c1ncn2[C@H]1CN(Cc2ccco2)C[C@@H](CO)O1	6	-3%	25	23	-1%	6%
Cn1cc(C(=O)c2ccc(Cl)cc2)cc1-c1nc2ccccc2n1C	4	-12%	-72*	24	18µM*	13µM*
CCN(CC)S(=O)(=O)c1ccc(N2CCCC2)c(NS(=O)(=O)c2ccc(F)cc2)c1	-3	-2%	-1	-10	15µM*	?
COc1ccc(C(O)c2nc(-c3cccs3)cs2)cc1 (stereo not drawn)	-5	0%	20	-3	?	?
CCC(C)Sc1nc2c(c(=O)[nH]c(=O)n2C)n1C (stereo not drawn)	-3	-4%	15	-18	-17%	-2%
NC(=O)c1cc([N+](=O)[O-])ccc1NCc1cccc(N)c1	-23	-4%	33	-28	-17%	-9%
CCOc1ccccc1NC(=O)CCn1ccnc1	-15	/	-8	-1	-4%	?
CCOC(=O)c1cccnc1SCC(=O)NCc1ccccc1	17	5%	12	6	-11%	1%
